TRPM1 prom inh – reduces MITF-dependent TRPM1 promoter luciferase signal; SK-MEL-5 TRPM1 promoter luciferase, 24 h; inhibition, % at 12.5 µM; 330,000 tested, 0.83% active;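 active = mean inhibition across replicates of 60% or more, whatever share of single replicates reaches that level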
KKLEB cytotox – reduces viability of KKLEB cystic fibrosis airway cells. KKLEB CF airway cells viability, ATPlite luminescence, overnight; stronger effect = lower value; cells stimulated with P. aeruginosa culture filtrate. activity change (cytotoxicity), % at 5 µM. 360,000 tested, 0.36% active. AID 602141;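 active = corrected activity change at or below -50% at 5 µM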
CF NFkB inh – blocks PAF-induced NF-kB reporter in cystic fibrosis cells; KKLEB NF-kB-GFP reporter, GFP fluorescence overnight; inhibition, % at 5 µM; 360,000 tested, 0.86% active; AID 588850;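 active = at least 50% inhibition at 5 µM, scaled per plate between neutral and stimulator controls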;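 note: PAF is a Pseudomonas aeruginosa culture filtrate used as stimulus; plate controls were PAF-stimulated DMSO wells for no effect and unstimulated DMSO wells for full effect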
Peg3 promoter – reduces Peg3 promoter-driven luciferase expression in HeLa; HeLa PEG-Prom luciferase reporter, luminescence, overnight; AID 588405; inhibition, % at 20 µM; 360,000 tested, 1.7% active;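 active = inhibition of at least 50% at 20 µM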
ABHD5 PLIN5 PPI – ABHD5-PLIN5 protein interaction inhibition | 360,000 tested, 0.78% active | Q00G26+Q8WTS1 | inhibition, % at 4 µM | Split G. princeps luciferase complementation, luminescence, 4 h;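 active = inhibition above the mean inhibition across every tested compound plus 3 SD, cut at about 22% in these data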;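 note: 0% = DMSO only wells and the 100% control is not disclosed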
Target sequence (Q00G26 whole entry, looked up): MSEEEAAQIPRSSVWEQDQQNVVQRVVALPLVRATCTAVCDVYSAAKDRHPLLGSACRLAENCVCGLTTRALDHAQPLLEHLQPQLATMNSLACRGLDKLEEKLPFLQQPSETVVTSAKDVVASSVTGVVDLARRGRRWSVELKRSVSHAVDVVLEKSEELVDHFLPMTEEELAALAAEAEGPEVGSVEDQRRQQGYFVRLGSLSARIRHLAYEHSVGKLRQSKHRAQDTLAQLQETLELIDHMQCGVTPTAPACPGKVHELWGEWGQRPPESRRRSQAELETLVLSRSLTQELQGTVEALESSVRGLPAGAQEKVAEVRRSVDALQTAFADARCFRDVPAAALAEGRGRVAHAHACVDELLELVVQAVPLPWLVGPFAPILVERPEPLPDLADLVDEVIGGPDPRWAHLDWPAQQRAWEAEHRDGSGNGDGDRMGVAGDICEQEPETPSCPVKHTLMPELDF
Target sequence (Q8WTS1 whole entry, looked up): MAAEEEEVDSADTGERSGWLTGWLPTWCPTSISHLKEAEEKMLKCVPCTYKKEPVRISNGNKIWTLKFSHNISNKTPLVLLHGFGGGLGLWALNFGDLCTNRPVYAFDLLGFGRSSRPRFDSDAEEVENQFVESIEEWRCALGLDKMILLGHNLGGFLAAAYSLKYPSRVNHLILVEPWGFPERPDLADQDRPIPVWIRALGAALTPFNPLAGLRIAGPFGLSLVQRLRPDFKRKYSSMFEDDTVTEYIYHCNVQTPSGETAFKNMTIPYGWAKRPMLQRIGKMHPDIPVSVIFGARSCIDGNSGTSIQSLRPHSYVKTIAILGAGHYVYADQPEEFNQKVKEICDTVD
HIF-2a inh – HIF-2a inhibition; 786-0 RCC cells HIF-2a reporter, luciferase luminescence, overnight; inhibition, % at 18.8 µM; 360,000 tested, 0.72% active;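 active = inhibition of the luminescence signal of 40% or more relative to plate controls, in a single-dose primary screen at 18.75 µM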
CF NFkB inh conf – CF NF-kB inhibition confirmation, single concentration | shares compounds with CF NFkB inh | AID 602472 | 1,300 tested, 64% active | KKLEB CF airway cells, PAF-induced NF-kB-GFP fluorescence, overnight | inhibition, % at 5 µM; in the data active = inhibition above about 40%;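 note: stimulus PAF is a Pseudomonas aeruginosa filtrate and not platelet activating factor; plate controls were DMSO wells with stimulus for no effect and unstimulated DMSO wells for full effect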
An asterisk follows results filed as active; i = inactive; x = no result shown. A selection: hits, their analogues and other compounds. The true share with any hit is near 3.1%.

SMILES	TRPM1 prom inh	KKLEB cytotox	CF NFkB inh	Peg3 promoter	ABHD5 PLIN5 PPI	HIF-2a inh	CF NFkB inh conf
COc1ccc(-c2cc(=O)oc3cc(OCC(C)=O)ccc23)cc1	-7	-6	23	12	-4	-15	x
CC1(C)Cc2c(ccc3ccccc23)C(=O)N1	-5	-6	69*	-74	-4	-59	78*
c1nc(N2CCOCC2)c2c3c(sc2n1)CCCC3	-7	-23	55*	13	-3	24	70*
CC(C)N1C(=O)S/C(=C/c2cccnc2)C1=O	-11	6	-24	23	10	0	x
COc1cc(CN(C)c2ccc(S(=O)(=O)N3CCCC3)cn2)ccc1OC(F)F	-8	-13	54*	8	-6	11	55*
C[C@H](NC(=O)C1CCN(S(=O)(=O)c2ccccc2)CC1)C(=O)NCc1ccco1	11	-6	19	-4	8	3	x
CC(=O)c1cccc(NC(=O)COC(=O)c2ccc(S(C)(=O)=O)c([N+](=O)[O-])c2)c1	5	-1	63*	8	13	14	43*
CC(C)C[C@H]1CNC(=S)N1C[C@H]1CCCN1C[C@H](Cc1ccccc1)N1C[C@H](Cc2ccc(O)cc2)N(CC2CCCCCC2)C1=S	x	-47	61*	99*	4	-7	44*
O=C(Nc1ccc(F)cc1)Nc1ccc(N2CCCC2)c(S(=O)(=O)Nc2ccccc2Cl)c1	75*	-16	60*	42	-4	-15	71*
CC12CCC(=O)C=C1CCC1C2C(O)CC2(C)C1CCC2(O)C(=O)COC(=O)CCC1CCCC1 (stereo not given)	x	10	53*	-9	2	32	9
Cc1ccc(-c2csc3ncnc(NCCN4CCOCC4)c23)cc1	15	-23	58*	27	1	31	47*
CCc1c(C)sc(NC(=O)c2cc(-c3ccc(OC)c(OC)c3)on2)c1C#N	-11	4	0	6	-3	11	x
O=C(Nc1ccc(Cl)c(Cl)c1)Nc1ccon1	1	-12	54*	-42	11	-51	40*
COC(=O)[C@@H](Cc1c[nH]c2ccccc12)NCc1ccc(B(O)O)cc1	3	3	8	-38	-1	-32	x
COc1ccc(-n2nc(C(=O)NCC(=O)Nc3cc(OC)c(OC)c(OC)c3)c3ccccc3c2=O)cc1Cl	16	-20	79*	44	-13	6	101*
O=C(C1CCCCC1)N1C[C@H](O)[C@@H](n2cc(-c3ccc(F)cc3)nn2)C[C@@H]1c1ccccc1	x	9	1	2	0	10	x
CCCCNC(=S)N(C)/N=C/c1ccc(OCC(=O)Nc2ccc(OC)cc2)c(OC)c1	2	8	54*	41	-4	-16	36
c1ccc(-c2cc(-c3nc(-c4ccccn4)no3)c3ccccc3n2)cc1	-10	2	-24	8	-3	-17	x
CC(=O)N1CC(=O)N=C1SCC(=O)Nc1nc(C)c(-c2ccccc2)s1	-7	20	51*	-47	14	-91	60*
CC(=O)Nc1cccc(NC(=O)c2cc(-c3cccnc3)nc3ccc(Br)cc23)c1	8	-44	84*	61*	10	-73	57*
CC(=NNC(=S)N1CCCCC1)c1cccc(C)n1	44	26	-35	-27	-13	-110	x
CS(=O)(=O)c1ccc(C(=O)OCc2nnc(-c3ccccc3)o2)cc1[N+](=O)[O-]	48	-28	76*	109*	15	21	36
COc1ccccc1N(C)c1cc2c(c3c1ccn3C)C1CCC2O1 (stereo not given)	x	-18	92*	33	-27	16	31
COc1ccc(N/C=C\C(=O)c2ccc3ccccc3c2)cc1	-87	-9	8	-185	-9	-204	x
Cc1cccc(N2CCN(C(=O)c3ccc(S(=O)(=O)N(C)c4ccccc4)cc3)CC2)c1C	18	-31	54*	35	3	11	44*
SMILES	TRPM1 prom inh	KKLEB cytotox	CF NFkB inh	Peg3 promoter	ABHD5 PLIN5 PPI	HIF-2a inh	CF NFkB inh conf
Cc1ccc(-c2ccc(CN3C(C(C)C)C(=O)N(Cc4cn(Cc5ccco5)nn4)CCS3(=O)=O)cc2)cc1 (stereo not given)	x	-20	69*	56*	3	26	39
CC(C)(C)c1ccc(C(=O)O/N=C(\N)Cc2cccs2)cc1	x	-21	61*	6	-1	-63	18
O=C(Nc1ccc(Cl)cc1)c1nc[nH]c1C(=O)NCCCCNC(=O)c1[nH]cnc1C(=O)Nc1ccc(Cl)cc1	18	-13	79*	80*	-4	-12	102*
NC(=O)N/N=C/c1ccccc1OC(=O)c1cc2ccccc2oc1=O	-18	0	-13	-120	2	-74	x
CN(C)c1ccc(/C=N/N2CCN(Cc3ccccc3Cl)CC2)cc1	-13	-9	10	-17	-2	-73	x
COC(=O)C[C@@H]1C=C[C@@H](NC(=O)c2ccccc2F)[C@@H](CO)O1	x	x	x	x	0	9	x
Cc1ccc(C(=O)Nc2ccnc(-c3cccnc3)n2)cc1	-34	20	-32	-114	1	-205	x
C=C1CCC[C@]2(C)C[C@H]3OC(=O)C(CN4CCCCC4CO)[C@H]3CC12 (stereo not given in full)	79*	-9	75*	62*	5	-2	15
CCN1CCN(Cc2ccc(NC(=O)c3cc(NC(=O)c4ccc5n[nH]nc5c4)cc(OC)c3)cc2C(F)(F)F)CC1	2	-3	5	-10	3	-2	x
COc1ccc2c(c1)-c1c(sn(-c3ccc(OC)c(OC)c3)c1=S)C(C)(C)N2	11	8	-4	27	-8	38	x
O=C(COC(=O)c1ccc2ncsc2c1)Nc1ccc(OC(F)(F)F)cc1	-8	6	52*	-16	-2	-21	16
Oc1ccc(C[C@H]2CNC(=S)N2CC2CCCN2C[C@H](Cc2ccccc2)N2C[C@H](Cc3ccc(O)cc3)N(CC3CCCCCC3)C2=S)cc1 (stereo not given in full)	9	-24	58*	45	4	-37	42*
CCCN(CCC)c1ncnc2nc[nH]c12	x	0	66*	6	0	28	79*
O=C(Nc1nnc(CCN2CCCCC2)s1)c1ccccc1Cl	6	-9	2	1	2	3	x
CCCSc1nnc(Sc2nnnn2-c2ccccc2)s1	52	-35	56*	68*	10	37	18
COCCN(Cc1ccc(C)cc1)C(=O)[C@H]1O[C@@H](n2ccc(N)nc2=O)[C@H](O)[C@@H]1O	x	-5	-7	4	-1	-2	x
N#Cc1ccc(C(S(=O)(=O)Cc2ccccc2)S(=O)(=O)Cc2ccccc2)cc1	x	5	-20	13	8	12	x
Cc1cc(=O)oc(C)c1C(=O)Nc1ccccc1F	2	-2	-2	5	4	10	x
CC(=O)c1sc(NC(=O)CCS(=O)(=O)c2ccc(C)cc2)nc1C	10	-15	56*	10	4	13	38
COc1ccc(/C=N/Nc2nc(-c3cccnc3)nc3ccccc23)cc1OC	-17	-1	64*	-1	-2	-94	68*
Cc1ccc(C(=O)c2cnc3ccccc3c2-c2ccccc2)cc1	-8	-17	70*	19	-9	17	38

Screens from PubChem.
